# DT40 TDP1 CPT – DT40-hTDP1 cell growth loss with CPT | 420,000 compounds, 12% hits | chicken DT40 Tdp1-/-;hTDP1 cells + 20 nM CPT, ATP luminescence, 48 h | Potency, µM (series often up to 46.2 µM), for inactives: at the top dose activity change, negative = growth inhibition, most hits filed as inhibitors; also: potency is read from the fitted curve at half-maximal effect; nearly all actives have a fitted effect of over 55% in size
#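 Cell growth measured by CellTiter-Glo luminescence after a minimum 48 h, 37 C compound exposure with 20 nM CPT in Tdp1-knockout DT40 cells stably expressing hTDP1, seeded 400/well; qHTS titration format.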
# IL-1B inflam inh – inflammasome signaling inhibition, IL-1 beta readout; THP-1 LPS/ATP IL-1B secretion, AlphaLISA, 16 h; stronger effect = lower value; 360,000 compounds, 4.7% hits; activity change, % at 57.5 µM; in the data active = activity change below about -50%; inconclusive = mostly about -30% to -49%
#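 Secreted IL-1B measured by AlphaLISA bead assay after 16 h compound exposure of THP-1 cells; compounds (final up to 57.5 uM) added 1 h before LPS (250 ng/mL) and ATP (1.25 mM) stimulation; lower signal means less secretion.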
# HT1080NT lethal – kills 2HG-producing HT-1080-NT fibrosarcoma cells | HT-1080-NT fibrosarcoma viability, CellTiter-Glo ATP luminescence, 48 h | Potency, µM (top dose mostly 46.1 µM), inactives show at the highest dose activity, negative = less viability, usual class: cytotoxic | 360,000 compounds, 1.6% hits | AID 686970;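 also: NT is the 2HG producing partner of a matched IDH1 knockdown line; potency is read from the fitted curve at half-maximal effect; 0% = DMSO-treated cells and -100% = media-only wells without cells; nearly all actives have a fitted effect of over 55% in size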
#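 Read-out is CellTiter-Glo luminescence after 10 minutes at room temperature, following 48 hours' compound treatment of HT-1080-NT cells (750 cells/well, RPMI, 5% FBS, 37 degrees C).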
# ELG1 repair inh – blocks ELG1-dependent DNA repair in HEK293T cells. HEK293T ELG1-luciferase reporter, luminescence, 16 h; DNA damage induced by 5-fluorouridine. 330,000 compounds, 2.3% hits. Potency, µM (series often up to 46.1 µM), for inactives: at the highest dose activity change, negative = inhibition, usual class: inhibitors. AID 504467; also: potency is read from the fitted curve at half-maximal effect; nearly all actives have a fitted effect of over 55% in size
#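 Overnight (16 hr) co-exposure of 2,000 cells/well to 5-fluorouridine and compound at 37 °C preceded detection. Luciferase was quantified via ONE-Glo luminescence; loss of signal denotes inhibition.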
# DT40 TDP1 no CPT – qHTS for Inhibitors of human tyrosyl-DNA phosphodiesterase 1 (TDP1): qHTS in cells in absence of CPT; DT40 Tdp1-/- hTDP1 cells, no CPT, ATP luminescence, 48 h; 420,000 compounds, 15% hits; Potency, µM (highest dose often 46.2 µM), without a hit: at the top dose activity change, negative = growth inhibition, most hits filed as inhibitors; AID 686978, 2013; also: potency is read from the fitted curve at half-maximal effect; nearly all actives have a fitted effect of over 55% in size
#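 Compound effects on proliferation are scored in DT40 Tdp1-/-;hTDP1 cells in the absence of CPT. ATP levels (CellTiter-Glo luminescence) are recorded after a ≥48 hr, 37 °C incubation.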
# HT1080 IDH1KD tx – toxicity to HT-1080 IDH1 knockdown cells (counter line) | HT-1080 IDH1 knockdown viability, ATP luminescence, 48 h | Potency, µM (titrated, usually from 46.1 µM), for inactives: top-dose activity, negative = toxicity, hits mostly cytotoxic | 360,000 compounds, 2% hits;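 also: potency is read from the fitted curve at half-maximal effect; 0% = DMSO wells and -100% = cell-free medium wells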
#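 IDH1KD HT-1080 cells, 750/well, RPMI + 5% FBS; compound pinned after 2 h settling; 48 h, 37 °C; CellTiter-Glo luminescence; % activity normalised to DMSO and no-cell wells; curves fitted, classed by r2 and efficacy.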
# * hit, by the source's call; ? = inconclusive; · = no result shown; [ ] = remark or other dose. Hits are enriched below; roughly 19% of the tested compounds scored in any of these assays. Unless noted, calls follow the shape of the dose curve; as a rule, active = well fitted curve in the direction sought with a large enough effect; inconclusive = small, poorly fitted or top-dose-only effect, or another doubt; inactive = no such curve, though single readings can be large; an effect the other way counts as inactive or inconclusive. Unless noted, % is scaled to controls: 0 for no effect and ±100 for the full control effect.
SMILES,DT40 TDP1 CPT,IL-1B inflam inh,HT1080NT lethal,ELG1 repair inh,DT40 TDP1 no CPT,HT1080 IDH1KD tx
CCOC(=O)c1c(/N=C/N(C)C)sc(/C=N/Nc2ccccc2)c1-c1ccc(Cl)cc1,?,-9,-1%,-1%,?,-4%
Cc1ccc(C)n1-n1cnc2sc3c(c2c1=O)CCC3,?,-9,7%,1%,?,-1%
Cn1cc(/C=N/n2cnc3sc4c(c3c2=O)CCCC4)c2ccccc21,13µM*,13,2%,-9%,10µM*,-1%
Cc1ccc(NC(=O)NC(=O)CN2CCCC2c2ccc3c(c2)OCCO3)cc1C (stereo not drawn),29µM*,-13,7%[9.24 µM],5%,?,-7%
COC(CNc1ccc([N+](=O)[O-])c(NCC(OC)OC)c1C#N)OC,2%,-13,3%,-12%,-28%,-10%
COc1ccc(CCNC(=O)C(=O)c2c[nH]c3ccccc23)cc1,?,·,·,·,-16%,·
CCOc1ccccc1C(=O)Nc1ccc(S(=O)(=O)Nc2ncccn2)cc1,1%,·,·,·,-23%,·
COc1ccc(/C=C/c2ccncc2)cc1OC,7%,-13,14%,?,-9%,6%
O=C(c1ccco1)N1CCN(C(c2ccc(Cl)cc2)c2nnnn2Cc2ccccc2)CC1 (stereo not drawn),-22%,-51*,-22%,?,-24%,-17%
CCC1CCCCN1S(=O)(=O)c1ccc(S(=O)(=O)N(Cc2cccs2)C2CC2)cc1 (stereo not drawn),18µM*,62,8%,?,23µM*,7%
CCCCCC(=O)N1C[C@H](n2cc(C3CC3)nn2)[C@@H](O)C[C@@H]1c1ccccc1,-29%,12,6%,·,?,15%
CCOC(=O)c1c(N)n(CCOC(=O)c2cccs2)c2nc3ccccc3nc12,?,-29,-22%,-25%,?,-22%
COc1cccc(-c2nc(N3CCCCC3)c3ccccc3n2)c1O,26µM*,?,?,·,21µM*,?
Cc1oc(-c2ccc(Cl)cc2)nc1Cn1c(=O)cc(-c2ccccc2)c2c(C)nn(C)c21,-9%,·,·,·,-14%,·
COc1ccc(S(=O)(=O)N2CCN(Cc3cc4c(cc3Br)OCCO4)CC2)cc1,-15%,-13,-4%,·,?,-4%
COc1cc(/C=C/C(=O)OCC(=O)N2CCN(S(=O)(=O)c3ccc(C)cc3C)CC2)cc(Cl)c1OC,?,1,6%,?,18µM*,6%
COc1cc(C2NCC(c3ccc(Cl)cc3Cl)c3c2[nH]c2ccccc32)cc(OC)c1OC (stereo not drawn),?,-66*,18µM*,1%,18µM*,15µM*
CCOc1ccc(C)cc1S(=O)(=O)n1cnc2ccccc21,5.2µM*,0,9.2µM*,?,4.1µM*,13µM*
Cc1nc2sc(C(N)=O)c(N)c2c2c1CCCC2,?,-95*,-22%,?,?,-4%
O=c1[nH]c(CN2CCN(S(=O)(=O)/C=C/c3ccccc3)CC2)nc2cc(Cl)ccc12,?,-8,9.2µM*,?,?,21µM*
O=C1CC(=O)Nc2cc(S(=O)(=O)Nc3ccc(F)cc3Cl)ccc2N1,-4%,3,-1%,-1%,-4%,0%
Cn1cc(C(=O)c2ccc(F)cc2)cc1-c1nc2ccccc2n1C,?,-29,-10%,?,16µM*,0%
CCN1C(=O)[C@H]2[C@@H](c3ccc(-c4ccc(C(C)=O)cc4)cc3)N[C@@](C)(C(=O)OC)[C@H]2C1=O,?,33,1%,?,-24%,9%
CCOC(=O)c1ccc(N2C(=O)c3n[nH]c(-c4cccs4)c3C2c2cccc(OC)c2)cc1 (stereo not drawn),26µM*,·,·,·,10µM*,·
CCc1ccc(-n2c(CCC(=O)O)ccc2-c2cccs2)cc1,-22%,·,·,·,-25%,·
SMILES,DT40 TDP1 CPT,IL-1B inflam inh,HT1080NT lethal,ELG1 repair inh,DT40 TDP1 no CPT,HT1080 IDH1KD tx
CCOC(=O)C1=C(C)OC(N)=C(C#N)C1c1cc(F)ccc1F (stereo not drawn),?,-66*,?,?,?,?
CCOC(=O)c1c(C)nsc1NC(=O)C1(C)CCN1C(=O)CC (stereo not drawn),-18%,-1,5%,·,-22%,2%
Cc1cscc(C)c1=S,6%,7,14%,·,3%,7%
CCOc1ccc(NC(=O)N2CCC(c3ccc(C)cc3)C2)cc1 (stereo not drawn),?,-1,6%,30%,?,-2%
O=c1cc2oc3cc(O)c(O)cc3c(-c3ccccc3[N+](=O)[O-])c-2cc1O,21µM*,-7,15µM*,21µM*,23µM*,21µM*
Cc1ccc(NC(=O)COC(=O)[C@@H]2CC(O)CN2S(=O)(=O)c2ccc3c(c2)OCCO3)cc1 (stereo partly drawn),-15%,-9,3%,?,-1%,-8%
Cc1cccc(C)c1NC(=O)CNC(=O)c1ccc(N2CCCC2)c([N+](=O)[O-])c1,-2%,?,-11%,?,2%,-9%
Nc1nc2ccc(Cl)cc2cc1C(=O)NCCCN1CCOCC1,8%,27,20%,·,-14%,6%
C=CCNCCCOc1ccc(Cl)cc1C(C)(C)C,?,-85*,-7%,9%,?,?
Cc1cc(C)n(/N=C/c2cc([N+](=O)[O-])ccc2O)c(=O)c1,?,33,-8%,-15%,?,?
O=C(Nc1ccc(Br)cc1)c1cccc(S(=O)(=O)Nc2cnc3ccccc3c2)c1,-29%,?,?,?,?,?
COc1cc(C(=O)Nc2nc(C)c(Cc3ccc4c(c3)OCO4)s2)cc(OC)c1OC,1.3µM*,-10,4.1µM*,?,2.1µM*,4.6µM*
O=C(c1cccc(F)c1)N(Cc1cc2cc3c(cc2nc1N1CCOCC1)CCC3)CC1CCCO1 (stereo not drawn),8%[9.04 µM],·,·,·,-1%,·
Cn1c(Cn2c(=O)sc3ccccc32)nnc1SCC(=O)NC1CCCC1,16µM*,-15,16%,5%,-9%,1%
CCOC(=O)c1ccc(NC(=O)c2cc3sccc3n2Cc2ccc(Cl)cc2)cc1,21µM*,·,·,·,18µM*,·
Cc1nnc(C)n1/N=C/c1cc(Br)cc(Br)c1O,-3%,25,?,5%,-7%,?
COc1cc(OC)c(C2=NOC(C(=O)N3CCCc4ccccc43)C2)cc1Cl (stereo not drawn),13µM*,-25,6%[9.24 µM],?,?,3%
CCOC(=O)c1cccc(Nc2ncnc3ccc(C)cc23)c1,15µM*,-15,?,?,21µM*,?
COc1ccc(C2CC(=O)Oc3cc4c(cc32)OCO4)cc1 (stereo not drawn),3%,17,10%,8%,-10%,15%
Cc1ccc(C2CCN(C(=O)Nc3ccc(Cl)c(Cl)c3)C2)cc1 (stereo not drawn),?,·,·,·,26µM*,·
